Results on ten molecules are retold here after PubChem BioAssay (NCI).

Experiment [1] can be described thus: NCI Yeast Anticancer Drug Screen. Data for the rad50 strain (AID 155).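 Note: 0% = growth of vehicle-only cultures of the same strain.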 The following applies: S. cerevisiae rad50 strain growth inhibition, active compounds read high. In a few lines:
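Inhibition values express reduced yeast growth in compound-treated cultures relative to vehicle-treated controls.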

Experiment [2] can be described thus: NCI Yeast Anticancer Drug Screen. Data for the mec2-1 strain (AID 157). Conditions: S. cerevisiae mec2-1 strain, active compounds read high. In short, it runs like this: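 Growth inhibition is read against vehicle-treated controls after compound exposure of the mec2-1 yeast strain, which is defective in DNA damage repair or cell cycle control.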
The nature of experiment [3]: NCI Yeast Anticancer Drug Screen. Data for the sgs1 mgt1 strain (AID 161).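 Note: 0% = growth of cultures given vehicle only.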 The following applies: S. cerevisiae sgs1 mgt1 strain, active compounds read high. In a few lines:
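Compounds are added to genetically altered yeast, and growth is compared with cultures given vehicle alone to give percent inhibition.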

A short description of experiment [4]: NCI Yeast Anticancer Drug Screen. Data for the cln2 rad14 strain (AID 165).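 Note: 0% = growth equal to vehicle treated cultures.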 The following applies: S. cerevisiae cln2 rad14 strain, active compounds read high. In short, it runs like this: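 Growth inhibition, relative to vehicle-treated controls, is the read-out. The test organism is a yeast strain with defined genetic alterations, cln2 rad14.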
The nature of experiment [5]: NCI Yeast Anticancer Drug Screen. Data for the bub3 strain (AID 167). The following applies: S. cerevisiae bub3 mutant strain, active compounds read high. In a few lines: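 Steps: expose the mutant yeast strain to compound; grow alongside vehicle-treated cultures; measure growth; express inhibition against the vehicle cultures.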
The nature of experiment [6]: NCI Yeast Anticancer Drug Screen. Data for the mlh1 rad18 strain (AID 175). Conditions: S. cerevisiae mlh1 rad18 strain growth inhibition, active compounds read high. In a few lines: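 Cells of a genetically altered yeast strain, deficient in DNA damage repair, were treated with compound. Their growth was then compared with that of vehicle-treated cultures to give inhibition.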

Where [7] appears, read: at 5.0 µM (retest, dose inferred, filed as 0.5).
Setting [8] is: at 50.0 µM (retest, dose inferred, filed as 5.0).

About 79,000 compounds went through this panel and 15% of them were active in at least one assay; those are over-represented in the sample as a whole. Unmarked numbers belong to inactive results. Calls of active or inactive are those of the source. Cut-off read from the data, not from the text of the source: active = growth inhibition above about 70%; inactive = the rest.

Regarding `COC(O)C(=O)c1ccc2c(c1)CC1(C2)Cc2cc3c(cc2C1=O)CCC3` (stereo not given), the growth inhibition in experiment [1] (setting [7]) is 28%; in experiment [1] (setting [8]), 99% (active); in experiment [1] (at 50.0 µM) it was 20.2%; in experiment [2] (setting [7]), 40%; in experiment [2] (setting [8]) it was 99% (active); in experiment [2] (at 50.0 µM), 23.9%. Besides, the growth inhibition in experiment [3] (setting [7]) is 33%; in experiment [3] (setting [8]), 98% (active); in experiment [3] (at 50.0 µM), 52.1%; in experiment [4] (setting [7]) it was 23%; in experiment [4] (setting [8]), 99% (active); in experiment [4] (at 50.0 µM), 57.4%. In addition, the growth inhibition in experiment [5] (setting [7]) is 35%; in experiment [5] (setting [8]), 99% (active); in experiment [5] (at 50.0 µM) it was 31.6%; in experiment [6] (setting [7]), 41%; in experiment [6] (setting [8]) it was 99% (active); in experiment [6] (at 50.0 µM), 45.9%.
Consider `Cc1ccccc1Sc1ccccc1[N+](=O)[O-]`, for which the growth inhibition in experiment [1] (setting [7]) is 2%; in experiment [1] (setting [8]) it was 35%; in experiment [1] (at 50.0 µM), 12.9%; in experiment [2] (setting [7]), 1%; in experiment [2] (setting [8]), 5%; in experiment [2] (at 50.0 µM) it was 12.8%. Moreover, the growth inhibition in experiment [3] (setting [7]) is 0%; in experiment [3] (setting [8]) it was 27%; in experiment [3] (at 50.0 µM), 26.1%; in experiment [4] (setting [7]), 5%; in experiment [4] (setting [8]), 7%; in experiment [4] (at 50.0 µM), 11.1%. In addition, the growth inhibition in experiment [5] (setting [7]) was -1%; in experiment [5] (setting [8]), 8%; in experiment [5] (at 50.0 µM) it was 20.6%; in experiment [6] (setting [7]), 2%; in experiment [6] (setting [8]) it was 39%; in experiment [6] (at 50.0 µM) it was 74.5% (active).
For the molecule `O=C(/C=N/O)Nc1ccc(Cl)c(I)c1`, the growth inhibition is -32% in experiment [1] (setting [7]); 83% (active) in experiment [1] (setting [8]); 85.2% (active) in experiment [1] (at 50.0 µM); -15% in experiment [2] (setting [7]); 87% (active) in experiment [2] (setting [8]); 86.5% (active) in experiment [2] (at 50.0 µM). Also, the growth inhibition in experiment [3] (setting [7]) is -17%; in experiment [3] (setting [8]), 85% (active); in experiment [3] (at 50.0 µM), 80.2% (active); in experiment [4] (setting [7]), 5%; in experiment [4] (setting [8]), 88% (active); in experiment [4] (at 50.0 µM), 81.9% (active). The growth inhibition in experiment [5] (setting [7]) was -9%; in experiment [5] (setting [8]), 93% (active); in experiment [5] (at 50.0 µM), 86.8% (active); in experiment [6] (setting [7]), -24%; in experiment [6] (setting [8]), 92% (active); in experiment [6] (at 50.0 µM), 84.6% (active).
`CC(=O)OC1CCC2(C)C(=CCC3C2CCC2(C)C3CC(C(N)=O)C2C(C)=O)C1` (stereo not given): the growth inhibition in experiment [1] (setting [7]) was -2%; in experiment [1] (setting [8]) it was 25%; in experiment [1] (at 50.0 µM), 49%; in experiment [2] (setting [7]) it was 1%; in experiment [2] (setting [8]) it was 79% (active); in experiment [2] (at 50.0 µM), 14.6%. Further, the growth inhibition in experiment [3] (setting [7]) was 6%; in experiment [3] (setting [8]), 75% (active); in experiment [3] (at 50.0 µM), 76.8% (active); in experiment [4] (setting [7]), -3%; in experiment [4] (setting [8]) it was 57%; in experiment [4] (at 50.0 µM), 61.6%. The growth inhibition in experiment [5] (setting [7]) was 9%; in experiment [5] (setting [8]), 97% (active); in experiment [5] (at 50.0 µM), 7.4%; in experiment [6] (setting [7]), -1%; in experiment [6] (setting [8]) it was 70% (active); in experiment [6] (at 50.0 µM), 59.3%.
For `CCCCCCCCN(CCCCCCCC)CC(O)c1cc(-c2ccc(OC)cc2)nc2cc(Cl)ccc12` (stereo not given), the growth inhibition was -2% in experiment [1] (setting [7]); 81% (active) in experiment [1] (setting [8]); 42.5% in experiment [1] (at 50.0 µM); 8% in experiment [2] (setting [7]); 86% (active) in experiment [2] (setting [8]); 92.5% (active) in experiment [2] (at 50.0 µM). Moreover, the growth inhibition in experiment [3] (setting [7]) is 17%; in experiment [3] (setting [8]) it was 85% (active); in experiment [3] (at 50.0 µM), 48.6%; in experiment [4] (setting [7]) it was 8%; in experiment [4] (setting [8]), 76% (active); in experiment [4] (at 50.0 µM), 84% (active). In addition, the growth inhibition in experiment [5] (setting [7]) is 12%; in experiment [5] (setting [8]), 85% (active); in experiment [5] (at 50.0 µM), 75.7% (active); in experiment [6] (setting [7]) it was 7%; in experiment [6] (setting [8]) it was 84% (active); in experiment [6] (at 50.0 µM) it was 89% (active).
Turning to `CN(C)c1ccccc1[CH2][Ga]([Cl])[CH2]c1ccccc1N(C)C`, the growth inhibition in experiment [1] (setting [7]) is 15%; in experiment [1] (setting [8]), 96% (active); in experiment [1] (at 50.0 µM), 88.9% (active); in experiment [2] (setting [7]), -1%; in experiment [2] (setting [8]) it was 98% (active); in experiment [2] (at 50.0 µM), 92.6% (active). Also, the growth inhibition was 13% in experiment [3] (setting [7]); 51% in experiment [3] (setting [8]); 90.8% (active) in experiment [3] (at 50.0 µM); 16% in experiment [4] (setting [7]); 98% (active) in experiment [4] (setting [8]); 90.3% (active) in experiment [4] (at 50.0 µM). For the same molecule, the growth inhibition in experiment [5] (setting [7]) is 9%; in experiment [5] (setting [8]), 97% (active); in experiment [5] (at 50.0 µM), 91.3% (active); in experiment [6] (setting [7]) it was 26%; in experiment [6] (setting [8]), 98% (active); in experiment [6] (at 50.0 µM), 89.2% (active).
For the molecule `CN=c1sc2c(n1C)C(=O)c1ccccc1C2=O`, the growth inhibition in experiment [1] (setting [7]) was 26%; in experiment [1] (setting [8]), 48%; in experiment [1] (at 50.0 µM), 82.6% (active); in experiment [2] (setting [7]), 17%; in experiment [2] (setting [8]) it was 40%; in experiment [2] (at 50.0 µM), 75.7% (active). The growth inhibition was 31% in experiment [3] (setting [7]); 49% in experiment [3] (setting [8]); 87.8% (active) in experiment [3] (at 50.0 µM); 21% in experiment [4] (setting [7]); 23% in experiment [4] (setting [8]); 25.6% in experiment [4] (at 50.0 µM). For the same molecule, the growth inhibition was 28% in experiment [5] (setting [7]); 64% in experiment [5] (setting [8]); 65.9% in experiment [5] (at 50.0 µM); 23% in experiment [6] (setting [7]); 54% in experiment [6] (setting [8]); 80.8% (active) in experiment [6] (at 50.0 µM).
For `COc1ccc2ccc(/C=C/[N+](=O)[O-])cc2c1OC`, the growth inhibition in experiment [1] (setting [7]) was 48%; in experiment [1] (setting [8]), 98% (active); in experiment [1] (at 50.0 µM), 55.1%; in experiment [2] (setting [7]) it was 40%; in experiment [2] (setting [8]), 99% (active); in experiment [2] (at 50.0 µM), 88.2% (active). Moreover, the growth inhibition in experiment [3] (setting [7]) is 53%; in experiment [3] (setting [8]), 99% (active); in experiment [3] (at 50.0 µM) it was 34.8%; in experiment [4] (setting [7]) it was 41%; in experiment [4] (setting [8]), 99% (active); in experiment [4] (at 50.0 µM), 37.9%. Further, the growth inhibition was 67% in experiment [5] (setting [7]); 99% (active) in experiment [5] (setting [8]); 85.3% (active) in experiment [5] (at 50.0 µM); 37% in experiment [6] (setting [7]); 98% (active) in experiment [6] (setting [8]); 67.6% in experiment [6] (at 50.0 µM).
As for `O=C1OC(c2ccccc2)N/C1=C\c1ccc2c(c1)OCO2` (stereo not given), the growth inhibition is 34% in experiment [1] (setting [7]); 53% in experiment [1] (setting [8]); -45.7% in experiment [1] (at 50.0 µM); 17% in experiment [2] (setting [7]); 20% in experiment [2] (setting [8]); -53.1% in experiment [2] (at 50.0 µM). Moreover, the growth inhibition is 22% in experiment [3] (setting [7]); 24% in experiment [3] (setting [8]); -8.55% in experiment [3] (at 50.0 µM); 11% in experiment [4] (setting [7]); 21% in experiment [4] (setting [8]); 3.55% in experiment [4] (at 50.0 µM). Further, the growth inhibition in experiment [5] (setting [7]) was 22%; in experiment [5] (setting [8]), 19%; in experiment [5] (at 50.0 µM), -14.7%; in experiment [6] (setting [7]), 18%; in experiment [6] (setting [8]) it was 26%; in experiment [6] (at 50.0 µM), -6.95%.
In the case of `CSc1ccc(/C=C2\CNC/C(=C\c3ccc(SC)cc3)C2=O)cc1`, the growth inhibition in experiment [1] (setting [7]) is 12%; in experiment [1] (setting [8]), 18%; in experiment [1] (at 50.0 µM), 47.4%; in experiment [2] (setting [7]), 15%; in experiment [2] (setting [8]), 19%; in experiment [2] (at 50.0 µM), 55.2%. In addition, the growth inhibition was 26% in experiment [3] (setting [7]); 32% in experiment [3] (setting [8]); 69.8% in experiment [3] (at 50.0 µM); 23% in experiment [4] (setting [7]); 29% in experiment [4] (setting [8]); 46.9% in experiment [4] (at 50.0 µM). In addition, the growth inhibition in experiment [5] (setting [7]) was 17%; in experiment [5] (setting [8]), 23%; in experiment [5] (at 50.0 µM), 35%; in experiment [6] (setting [7]), 24%; in experiment [6] (setting [8]) it was 33%; in experiment [6] (at 50.0 µM), 71.6% (active).
